Results reported in PubChem BioAssay (NCI).
Compounds without any hit were thinned out: in the full panel of roughly 83,000, 20% have a hit.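 Interpretation: 100, growth as untreated; towards 0, rising growth inhibition; 0, no net growth; 0 to -100, cell death. Compounds scoring below 10 were considered active.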 The source made the active and inactive calls.

Legend:
Experiment in all cases: NCI-60 one-dose screen, 48 h (100 = growth as untreated, 0 = no growth, -100 = all killed)
Conditions in all cases: 10 µM unless noted
SK-MEL-2 melanoma = test system: SK-MEL-2 melanoma
SN12C renal = test system: SN12C renal
UO-31 renal = test system: UO-31 renal
TK-10 renal = test system: TK-10 renal
ACHN renal = test system: ACHN renal
CAKI-1 renal = test system: CAKI-1 renal
A498 renal = test system: A498 renal
MOLT-4 leukemia = test system: MOLT-4 leukemia
SR leukemia = test system: SR leukemia
RPMI-8226 leukemia = test system: RPMI-8226 leukemia
OVCAR-8 ovarian = test system: OVCAR-8 ovarian
OVCAR-5 ovarian = test system: OVCAR-5 ovarian
OVCAR-4 ovarian = test system: OVCAR-4 ovarian
SK-OV-3 ovarian = test system: SK-OV-3 ovarian
IGROV1 ovarian = test system: IGROV1 ovarian
OVCAR-3 ovarian = test system: OVCAR-3 ovarian
HS 578T breast = test system: HS 578T breast
NCI/ADR-RES ovarian = test system: NCI/ADR-RES ovarian
CCRF-CEM leukemia = test system: CCRF-CEM leukemia

Measured: growth

Oc1c(CN2CCCC2)cc(COCc2ccc(Br)cc2)c2cccnc12
inactive: SN12C renal 12% | OVCAR-5 ovarian 29.6% | HS 578T breast 45.2%
active: SK-MEL-2 melanoma -18% | UO-31 renal -13.9% | TK-10 renal 7.24% | ACHN renal 0.47% | CAKI-1 renal 1.4% | A498 renal -1.12% | MOLT-4 leukemia -8.18% | SR leukemia 3.12% | RPMI-8226 leukemia 1% | OVCAR-8 ovarian -27% | OVCAR-4 ovarian -5.71% | SK-OV-3 ovarian -17.4% | IGROV1 ovarian -6.09% | OVCAR-3 ovarian -4.02% | NCI/ADR-RES ovarian -40.9%

COc1cc(/C=N/NC(=O)Cn2c(C(C)C)nc3ccccc32)ccc1O
inactive: SK-MEL-2 melanoma 105% | SN12C renal 94.7% | UO-31 renal 84.5% | TK-10 renal 106% | ACHN renal 99.6% | CAKI-1 renal 91.8% | A498 renal 81.9% | CCRF-CEM leukemia 94.5% | RPMI-8226 leukemia 87% | OVCAR-8 ovarian 98.8% | OVCAR-5 ovarian 94.6% | OVCAR-4 ovarian 108% | SK-OV-3 ovarian 100% | IGROV1 ovarian 91.1% | OVCAR-3 ovarian 108% | HS 578T breast 98.2% | NCI/ADR-RES ovarian 99.3%

CN(C)CCCn1c(=O)c2ccccc2c2ccccc21
inactive: SK-MEL-2 melanoma 83.7% | SN12C renal 50.6% | UO-31 renal 53.6% | TK-10 renal 79.3% | ACHN renal 42.2% | CAKI-1 renal 79.8% | A498 renal 104% | RPMI-8226 leukemia 59.9% | OVCAR-8 ovarian 49.8% | OVCAR-5 ovarian 73.3% | OVCAR-4 ovarian 86.3% | SK-OV-3 ovarian 92.3% | IGROV1 ovarian 56.2% | OVCAR-3 ovarian 96.5% | HS 578T breast 79.3% | NCI/ADR-RES ovarian 78.3%

Cc1ccc(Cl)cc1NC(=O)c1cc2ccccc2cc1O
active: SK-MEL-2 melanoma -12.3% | SN12C renal -21.8% | UO-31 renal -8.04% | TK-10 renal -1.32% | ACHN renal -15% | CAKI-1 renal -16.8% | A498 renal -31.4% | CCRF-CEM leukemia -22.3% | MOLT-4 leukemia -37.4% | RPMI-8226 leukemia -58.2% | OVCAR-8 ovarian 7.85% | OVCAR-5 ovarian -5.91% | OVCAR-4 ovarian 3.71% | IGROV1 ovarian -5.94% | OVCAR-3 ovarian -25.9% | HS 578T breast -21% | NCI/ADR-RES ovarian -27.9%

CCCCCCCCCCN(CCCCCCCCCC)CC(=O)c1ccc2cc(Br)c3ccccc3c2c1
active: UO-31 renal 2.3% | MOLT-4 leukemia -39.6% | SR leukemia -28.5% | RPMI-8226 leukemia -33.1% | IGROV1 ovarian -79.5%
inactive: SK-MEL-2 melanoma 101% | SN12C renal 81.1% | TK-10 renal 79.9% | ACHN renal 97.3% | CAKI-1 renal 46.3% | OVCAR-8 ovarian 86.9% | OVCAR-5 ovarian 95.3% | OVCAR-4 ovarian 77.4% | SK-OV-3 ovarian 104% | OVCAR-3 ovarian 51.2% | NCI/ADR-RES ovarian 64.8%

COc1ccc(/C=C/c2c(C(=O)/C=C/c3ccc(F)cc3)c(C)nc3ccccc23)cc1
active: CCRF-CEM leukemia 9.18% | MOLT-4 leukemia 5.98% | RPMI-8226 leukemia -8.58%
inactive: SK-MEL-2 melanoma 81.3% | SN12C renal 45.2% | UO-31 renal 45.6% | TK-10 renal 110% | ACHN renal 49.2% | CAKI-1 renal 54.6% | A498 renal 77.2% | OVCAR-8 ovarian 41.3% | OVCAR-5 ovarian 50.9% | OVCAR-4 ovarian 56% | SK-OV-3 ovarian 75.9% | IGROV1 ovarian 38.8% | OVCAR-3 ovarian 37.5% | HS 578T breast 70.5% | NCI/ADR-RES ovarian 33.1%

CC(C)CCC[C@@H](C)[C@H]1CC[C@H]2[C@@H](Nc3ccc(O)cc3)CCC[C@]12C
active: UO-31 renal 7.74% | OVCAR-4 ovarian -73.1%
inactive: SK-MEL-2 melanoma 86.1% | SN12C renal 108% | TK-10 renal 83% | ACHN renal 78.8% | CAKI-1 renal 37.7% | A498 renal 67.6% | CCRF-CEM leukemia 32.2% | SR leukemia 71.8% | RPMI-8226 leukemia 96.6% | OVCAR-8 ovarian 97.6% | OVCAR-5 ovarian 114% | SK-OV-3 ovarian 75.3% | IGROV1 ovarian 38.8% | OVCAR-3 ovarian 84.8% | HS 578T breast 104% | NCI/ADR-RES ovarian 71.4%

COc1cc(-c2nc(N3CCN(C)CC3)c3ccccc3n2)cc(OC)c1OC
active: OVCAR-3 ovarian 3.18%
inactive: SK-MEL-2 melanoma 81.2% | SN12C renal 82.6% | UO-31 renal 45% | TK-10 renal 94.1% | ACHN renal 47.5% | CAKI-1 renal 50.3% | A498 renal 21.6% | CCRF-CEM leukemia 99.3% | SR leukemia 48.9% | RPMI-8226 leukemia 71.2% | OVCAR-5 ovarian 88.5% | OVCAR-4 ovarian 55.9% | SK-OV-3 ovarian 68.4% | IGROV1 ovarian 62.5% | HS 578T breast 41.1% | NCI/ADR-RES ovarian 10.3%

Cc1ccc(C(=O)C2=C(O)C(=O)N(Cc3cccnc3)C2c2ccccc2F)o1 (stereo not given)
inactive: SK-MEL-2 melanoma 92.1% | SN12C renal 95.7% | UO-31 renal 93.3% | TK-10 renal 104% | ACHN renal 98.5% | CAKI-1 renal 105% | A498 renal 95% | MOLT-4 leukemia 90.3% | SR leukemia 97.3% | RPMI-8226 leukemia 105% | OVCAR-8 ovarian 92.6% | OVCAR-5 ovarian 101% | OVCAR-4 ovarian 106% | SK-OV-3 ovarian 94.5% | IGROV1 ovarian 68.2% | OVCAR-3 ovarian 97.4% | HS 578T breast 102% | NCI/ADR-RES ovarian 98.9%

COc1ccc(-c2c(N)n[nH]c2-c2ccc(Cl)cc2O)cc1OC
inactive: SK-MEL-2 melanoma 78.7% | SN12C renal 52.4% | UO-31 renal 74% | TK-10 renal 102% | ACHN renal 96.1% | CAKI-1 renal 90.5% | A498 renal 86.6% | CCRF-CEM leukemia 69.1% | RPMI-8226 leukemia 74.5% | OVCAR-8 ovarian 87.1% | OVCAR-5 ovarian 72.6% | OVCAR-4 ovarian 94.1% | SK-OV-3 ovarian 102% | IGROV1 ovarian 92.3% | OVCAR-3 ovarian 95.6% | HS 578T breast 89.2% | NCI/ADR-RES ovarian 90.4%

NNC(=O)c1nc(N)n(-c2ccc(S(N)(=O)=O)cc2)n1
inactive: SK-MEL-2 melanoma 107% | SN12C renal 97.6% | UO-31 renal 76.2% | TK-10 renal 104% | ACHN renal 100% | CAKI-1 renal 88% | A498 renal 103% | MOLT-4 leukemia 105% | SR leukemia 88.5% | RPMI-8226 leukemia 91.4% | OVCAR-8 ovarian 96.2% | OVCAR-5 ovarian 101% | OVCAR-4 ovarian 100% | SK-OV-3 ovarian 94.7% | IGROV1 ovarian 103% | OVCAR-3 ovarian 89.2% | HS 578T breast 94.5% | NCI/ADR-RES ovarian 100%

Cc1nn(-c2ccccc2)c(Oc2ccc(Cl)cc2)c1/C=N\N=c1/sc2ccccc2n1C
inactive: SK-MEL-2 melanoma 78.1% | SN12C renal 88.4% | UO-31 renal 62.1% | TK-10 renal 117% | ACHN renal 93.9% | CAKI-1 renal 81.3% | A498 renal 92.2% | CCRF-CEM leukemia 86.8% | MOLT-4 leukemia 74.1% | RPMI-8226 leukemia 77.4% | OVCAR-8 ovarian 89.1% | OVCAR-5 ovarian 106% | OVCAR-4 ovarian 106% | SK-OV-3 ovarian 74.2% | IGROV1 ovarian 84.7% | OVCAR-3 ovarian 101% | HS 578T breast 78.8% | NCI/ADR-RES ovarian 98.1%

Cc1ccc2nc(NC(=O)CSc3nc(Nc4ccc([N+](=O)[O-])cc4)c(C#N)c(-c4ccccc4)n3)sc2c1
inactive: SK-MEL-2 melanoma 104% | SN12C renal 97.9% | UO-31 renal 78.8% | TK-10 renal 101% | ACHN renal 90.7% | CAKI-1 renal 87.9% | MOLT-4 leukemia 97.8% | SR leukemia 47.6% | RPMI-8226 leukemia 80% | OVCAR-8 ovarian 91.5% | OVCAR-5 ovarian 87.5% | OVCAR-4 ovarian 88.4% | SK-OV-3 ovarian 98.3% | IGROV1 ovarian 76.1% | OVCAR-3 ovarian 102% | HS 578T breast 85% | NCI/ADR-RES ovarian 95%

C=CCOC1=CC(=O)c2ccccc2C1=O
inactive: SK-MEL-2 melanoma 60.5% | SN12C renal 82.9% | UO-31 renal 74.2% | TK-10 renal 113% | ACHN renal 83% | CAKI-1 renal 101% | A498 renal 74.6% | MOLT-4 leukemia 65.8% | RPMI-8226 leukemia 92.7% | OVCAR-8 ovarian 57.2% | OVCAR-5 ovarian 110% | OVCAR-4 ovarian 42.1% | SK-OV-3 ovarian 109% | IGROV1 ovarian 85.5% | HS 578T breast 81.7% | NCI/ADR-RES ovarian 60.1%
active: SR leukemia 9.62% | OVCAR-3 ovarian -13.4%

COc1cc(C2CC(=O)Nc3c2c(C)nn3-c2nc3ccccc3[nH]2)c(OC)c(OC)c1OC (stereo not given)
inactive: SK-MEL-2 melanoma 50% | SN12C renal 73.9% | UO-31 renal 62.3% | TK-10 renal 12.5% | ACHN renal 86.6% | CAKI-1 renal 43.6% | CCRF-CEM leukemia 39.6% | MOLT-4 leukemia 20.3% | RPMI-8226 leukemia 55.1% | OVCAR-8 ovarian 47.4% | OVCAR-5 ovarian 104% | OVCAR-4 ovarian 73.1% | SK-OV-3 ovarian 40% | IGROV1 ovarian 76.9% | OVCAR-3 ovarian 12.2% | HS 578T breast 25.5% | NCI/ADR-RES ovarian 57.7%
active: A498 renal -9.27%

COc1ccc2[nH]c(O)c(/C=c3/cc4c(c(-c5cc(OC)c(OC)c(OC)c5)n3)=Nc3ccccc3-4)c2c1
inactive: SK-MEL-2 melanoma 83% | SN12C renal 80.6% | UO-31 renal 51.5% | TK-10 renal 98% | ACHN renal 72% | CAKI-1 renal 71.6% | A498 renal 43.3% | MOLT-4 leukemia 23.5% | SR leukemia 10.4% | OVCAR-8 ovarian 42% | OVCAR-5 ovarian 116% | OVCAR-4 ovarian 64.8% | SK-OV-3 ovarian 113% | IGROV1 ovarian 85.8% | OVCAR-3 ovarian 74.5% | HS 578T breast 73.9% | NCI/ADR-RES ovarian 39.4%
active: RPMI-8226 leukemia 1.39%

c1c[nH]c(CNC2CCCCC2)c1
inactive: SK-MEL-2 melanoma 115% | SN12C renal 107% | UO-31 renal 89.8% | ACHN renal 98.1% | CAKI-1 renal 96.1% | CCRF-CEM leukemia 96.6% | SR leukemia 144% | RPMI-8226 leukemia 103% | OVCAR-8 ovarian 102% | OVCAR-5 ovarian 101% | OVCAR-4 ovarian 111% | SK-OV-3 ovarian 102% | IGROV1 ovarian 107% | OVCAR-3 ovarian 98.1% | HS 578T breast 102% | NCI/ADR-RES ovarian 99.1%
